The text below walks through data of PMC11574364.

Holding throughout (assay): protein domain microarray probed with biotinylated miRNA; Domain array: 20 mM Tris-HCl pH 7.4, 200 mM KCl, 0.2 mM EDTA, 0.05% NP40, 2 ug/ul heparin, overnight 4 C. ORF array: PBS pH 7.0 with RNase inhibitor, 100 ng RNA; high values mean tight binding
Common to all, as to conditions: ssRNA

The target in assay [1] is hnRNP E1(1-2) (Homo sapiens, UniProt Q15365).
The target in assay [2] is T1, TIAL1 (Homo sapiens, UniProt Q01085).
T1 sequence: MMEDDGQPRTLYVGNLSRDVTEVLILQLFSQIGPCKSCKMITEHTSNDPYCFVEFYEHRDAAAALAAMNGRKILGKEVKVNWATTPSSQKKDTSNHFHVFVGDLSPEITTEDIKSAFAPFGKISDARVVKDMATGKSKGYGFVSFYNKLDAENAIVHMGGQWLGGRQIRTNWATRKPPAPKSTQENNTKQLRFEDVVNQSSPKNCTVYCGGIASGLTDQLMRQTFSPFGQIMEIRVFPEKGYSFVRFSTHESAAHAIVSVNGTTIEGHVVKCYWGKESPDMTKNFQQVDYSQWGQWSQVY

In assay [3] the target is T2, RNPS1 (Homo sapiens, UniProt Q15287).
T2 sequence: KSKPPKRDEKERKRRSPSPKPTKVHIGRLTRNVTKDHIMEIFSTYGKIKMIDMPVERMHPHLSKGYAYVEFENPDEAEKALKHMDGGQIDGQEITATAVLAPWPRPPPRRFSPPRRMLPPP

Assay [4] concerns the target RBMY1A1 / RBMY1B (Homo sapiens, UniProt P0DJD3).
Assay [5] has as its target T3, SHARP(1) (Homo sapiens, UniProt Q96T58).
T3 sequence: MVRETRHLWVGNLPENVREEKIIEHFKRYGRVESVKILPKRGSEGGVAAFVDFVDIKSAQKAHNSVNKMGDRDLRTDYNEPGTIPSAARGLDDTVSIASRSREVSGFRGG

Assay [6] concerns the target T4, RBMX2 (Homo sapiens, UniProt Q9Y388).
T4 sequence: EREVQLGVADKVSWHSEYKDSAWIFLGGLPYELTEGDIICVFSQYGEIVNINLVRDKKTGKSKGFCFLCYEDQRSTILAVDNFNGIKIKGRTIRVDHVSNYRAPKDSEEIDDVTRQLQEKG

Assay [7] has as its target T5, RDM1 (Homo sapiens, UniProt Q8NG50).
T5 sequence: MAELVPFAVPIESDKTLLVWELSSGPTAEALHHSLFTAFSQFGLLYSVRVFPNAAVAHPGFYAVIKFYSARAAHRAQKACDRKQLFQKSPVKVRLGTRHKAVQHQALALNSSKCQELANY

Assay [8] addresses T6, SHARP(2-4) (Homo sapiens, UniProt Q96T58).
T6 sequence: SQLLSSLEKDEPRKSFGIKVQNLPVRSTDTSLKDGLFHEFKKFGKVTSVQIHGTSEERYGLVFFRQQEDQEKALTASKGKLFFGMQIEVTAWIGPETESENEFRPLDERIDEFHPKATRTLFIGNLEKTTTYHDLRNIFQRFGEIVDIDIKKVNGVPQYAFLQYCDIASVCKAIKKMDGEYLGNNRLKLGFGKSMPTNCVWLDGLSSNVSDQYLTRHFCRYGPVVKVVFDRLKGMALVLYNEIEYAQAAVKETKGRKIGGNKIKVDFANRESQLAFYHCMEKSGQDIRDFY

Assay [9] concerns the target SRSF10 (Homo sapiens, UniProt O75494).
Assay [10] addresses DDX9(2)/DHX9 (Homo sapiens, UniProt Q08211).

Sequence of DDX9(2)/DHX9 (Q08211 161-271): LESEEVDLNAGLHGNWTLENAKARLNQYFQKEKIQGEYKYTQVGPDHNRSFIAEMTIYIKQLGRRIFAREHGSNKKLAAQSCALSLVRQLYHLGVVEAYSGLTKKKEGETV
Sequence of RBMY1A1 / RBMY1B (P0DJD3 1-110): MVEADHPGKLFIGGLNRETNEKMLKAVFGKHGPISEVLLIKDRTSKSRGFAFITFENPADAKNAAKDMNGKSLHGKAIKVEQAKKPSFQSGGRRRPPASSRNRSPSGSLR
Sequence of hnRNP E1(1-2) (Q15365 1-183): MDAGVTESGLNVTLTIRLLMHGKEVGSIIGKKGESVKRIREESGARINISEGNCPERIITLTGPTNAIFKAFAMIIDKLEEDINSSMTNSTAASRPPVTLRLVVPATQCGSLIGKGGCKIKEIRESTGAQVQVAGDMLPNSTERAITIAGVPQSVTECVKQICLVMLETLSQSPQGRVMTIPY
Sequence of SRSF10 (O75494 1-120): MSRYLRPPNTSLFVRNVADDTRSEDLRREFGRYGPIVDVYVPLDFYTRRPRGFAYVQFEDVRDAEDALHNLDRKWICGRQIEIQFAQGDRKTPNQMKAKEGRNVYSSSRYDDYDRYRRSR

For CAGUGCAAUGAUGAAAGGGCAU, the binding signal in assay [1] was 26.8 ± 0.919 fluorescence intensity; in [2], 523 ± 28 fluorescence intensity; in assay [3], 160 ± 25.6 fluorescence intensity; in assay [4], 1153 ± 5.4 fluorescence intensity; in assay [5], 1723 ± 15.7 fluorescence intensity; in assay [6], 29.6 ± 4.16 fluorescence intensity. The binding signal in assay [7] amounted to 185 ± 14.8 fluorescence intensity; in assay [8], 630 ± 20.1 fluorescence intensity; in [9], 865.4 ± 6.43 fluorescence intensity; in assay [10], 26 ± 1.37 fluorescence intensity.
On to UAGCUUAUCAGACUGAUGUUGA, for which the binding signal in [2] worked out at 684 ± 18.7 fluorescence intensity; in assay [4], 602 ± 35.9 fluorescence intensity; in [5], 32 ± 6.87 fluorescence intensity; in [6], 21.4 ± 3.97 fluorescence intensity; in assay [7], 21.8 ± 0.523 fluorescence intensity; in assay [8], 705 ± 41.5 fluorescence intensity. In [9], this sequence came in with a binding signal of 33.4 ± 2.35 fluorescence intensity.
Consider UGAGGUAGUAGGUUGUGUGGUU, for which the binding signal in [1] came to 34.9 ± 2.48 fluorescence intensity; in assay [2] it was 740 ± 11.2 fluorescence intensity; in [3] it was 565 ± 18.8 fluorescence intensity; in [4], 1360 ± 32 fluorescence intensity; in assay [5], 1119.4 ± 0.849 fluorescence intensity; in [6], 111 ± 6.68 fluorescence intensity. The binding signal came to 427 ± 12.9 fluorescence intensity in assay [7], 1000 ± 18.8 fluorescence intensity in assay [8], 467 ± 36.1 fluorescence intensity in assay [9] and 53.91 ± 0.134 fluorescence intensity in assay [10].
For the sequence UGAGGUAGUAGGUUGUAUAGUU, the binding signal was 437 ± 10.1 fluorescence intensity in assay [2]; 45.1 ± 1.35 fluorescence intensity in [3]; 754 ± 30.5 fluorescence intensity in [4]; 63 ± 1.09 fluorescence intensity in assay [5]; 34.7 ± 8.67 fluorescence intensity in [6]; 46.4 ± 1.9 fluorescence intensity in [7]. For the same sequence, the binding signal is 138 ± 34.1 fluorescence intensity in [8] and 91 ± 3.12 fluorescence intensity in assay [9].
AGAGGUAGUAGGUUGCAUAGUU: the binding signal in [1] came out at 27.4 ± 2.06 fluorescence intensity; in assay [2] it was 1020 ± 13.1 fluorescence intensity; in [3], 183 ± 12.6 fluorescence intensity; in assay [4], 2000 ± 49 fluorescence intensity; in [5], 423 ± 5.21 fluorescence intensity; in assay [6] it was 65.8 ± 17.9 fluorescence intensity. Moreover, the binding signal in assay [7] worked out at 230 ± 20.4 fluorescence intensity; in [8], 711 ± 17.9 fluorescence intensity; in assay [9], 422 ± 31.8 fluorescence intensity; in [10], 33 ± 2.41 fluorescence intensity.
As for UGAGGUAGUAGGUUGUAUGGUU, the binding signal turned out to be 26.7 ± 0.438 fluorescence intensity in assay [1]; 789 ± 12.4 fluorescence intensity in assay [2]; 294 ± 40.2 fluorescence intensity in [3]; 1403 ± 13.2 fluorescence intensity in assay [4]; 702.32 ± 0.332 fluorescence intensity in [5]; 69.6 ± 0.757 fluorescence intensity in [6]. Moreover, the binding signal in [7] worked out at 232 ± 12 fluorescence intensity; in [8], 710 ± 31.7 fluorescence intensity; in [9], 375 ± 21.5 fluorescence intensity; in [10], 44.6 ± 4.16 fluorescence intensity.
